In PubChem BioAssay AID686978 (National Center for Advancing Translational Sciences (NCATS), 2013):
Hit rate of the full screen: of about 420,000 compounds, about 64,000 (15%) were called active. Roughly 27% stayed inconclusive and do not appear here. These entries were drawn from the full list. Values without a mark were called inactive. Calls follow the shape of the dose curve; as a rule, active = well fitted inhibition curve with a large enough effect; inconclusive = small, poorly fitted or top-dose-only effect; inactive = flat fitted curve, though single readings scatter. Square brackets hold non-standard residues; d marks the D form. Peptide text beside a SMILES is read from it. * marks the point of attachment. ξ: configuration not given here. Cbz = O=C(OCc1ccccc1)*; ξL = CC(C)CC(N)C(=O)O; ξP = O=C(O)C1CCCN1

Assay: qHTS for Inhibitors of human tyrosyl-DNA phosphodiesterase 1 (TDP1): qHTS in cells in absence of CPT; also: nearly all actives have a fitted effect of over 55% in size
Details: DT40 Tdp1-/- hTDP1 cells, no CPT, ATP luminescence, 48 h; activity change, negative = growth inhibition: at 46.2 µM (top of the series)
Summary of the method: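 Growth of hTDP1-complemented DT40 Tdp1-knockout cells is measured by ATP luminescence after at least 48 hr compound exposure at 37 °C, with DMSO substituting for the 20 nM CPT used in the parallel screen.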
% is scaled to controls: 0 for no effect and ±100 for the full control effect; potency is read from the fitted curve at half-maximal effect.

Row | Structure (SMILES) | activity change, negative = growth inhibition [%] | Potency
1 | O=C(C[C@H]1C/C=C\C[C@@H](NC(=O)OCC2c3ccccc3-c3ccccc32)C(=O)O[C@@H](c2ccccc2)CNC1=O)N[C@H](CO)Cc1ccccc1 |  | 18.4 µM (active)
2 | Cc1ccc(OCC(=O)NNC(=S)NCc2ccccc2)cc1 | -7.21 | 
3 | CC1(c2cccc(N)c2)OCCO1 | 1.06 | 
4 | CCc1ccc2c(c1)cc(CN(C(=S)Nc1ccccc1Cl)C1CC1)c1nnnn12 | -20.9 | 
5 | O=C(Nc1ncc([N+](=O)[O-])s1)C1COc2ccccc2O1 (stereo not given) |  | 18.4 µM (active)
6 | CNC[C@H]1Oc2c(NC(=O)C3CCCCC3)cccc2C(=O)N([C@H](C)CO)C[C@@H]1C | 1.63 | 
7 | CO/N=C(\C(=O)N[C@@H]1C(=O)N2C(C(=O)O)=C(C[N+]3(C)CCCC3)CS[C@H]12)c1csc(N)n1 | -2.94 | 
8 | CN(c1ccc(OCC(=O)O)cc1)S(=O)(=O)c1ccc2ccccc2c1 | -8.74 | 
9 | Cn1c(N)c(C(=O)COC(=O)c2ccc3ccccc3c2)c(=O)n(C)c1=O | -16.8 | 
10 | O=S1(=O)CC(N2CCN(CCO)CC2)CN1Cc1cn(Cc2ccc(Cl)cc2)nn1 (stereo not given) | -19.6 | 
11 | Cc1ccc(O)c(NC(=O)COc2cc(C)ccc2C)c1 | -27.4 | 
12 | Cc1ccc(C)c(OCC(=O)Nc2sc3c(c2C#N)CCCC3)c1C |  | 9.2 µM (active)
13 | O=C(OCC(=O)N1CCCCCC1)c1ccc(Br)c(S(=O)(=O)N2CCOCC2)c1 | -24.2 | 
14 | CCOc1ccc(-c2nnn(CC(=O)N3CCN(c4ccc(F)cc4)CC3)n2)cc1OCC | -10.8 | 
15 | CC(=O)NNc1cc(=O)c2c(=O)n(C)c(=O)n(C)c2[nH]1 | -2.48 | 
16 | O=C(OCC(=O)c1cccs1)c1ccc([N+](=O)[O-])o1 | -11 | 
17 | COc1ccc(C)cc1S(=O)(=O)NCCc1ccccc1 | -19.9 | 
18 | CC(=O)Nc1nc2ccccc2n1Cc1ccc(C)cc1 |  | 13 µM (active)
19 | COc1ccc(-c2cc(NC(C)=O)c3ncc(-c4cc(OC)c(OC)c(OC)c4)n3c2)cn1 |  | 2.91 µM (active)
20 | Cc1cc(C)c(C#N)c(Nc2cccc(Br)c2)n1 | -1.59 | 
21 | Cc1ccc(NC(=O)CSc2sc3c(O)cc(=O)[nH]c3c2C#N)cc1C | 0.436 | 
22 | CC(C)CC(NC(=O)C1CCCN1C(=O)[C@@H](C)NC(=O)OCc1ccccc1)C(=O)NCC(N)=O (stereo not given in full) (Cbz-[dA][ξP][ξL]G-NH2) | 6.22 | 
23 | COc1ccc(C(=O)NCc2nnc(SCCOc3ccccc3)n2C)cc1 |  | 29.1 µM (active)
24 | O=C(NCCC1=CCCCC1)c1ccc2c(c1)N(Cc1ccccc1F)C(=O)c1ccccc1S2(=O)=O |  | 16.4 µM (active)
25 | O=C(N[C@H]1C/C=C\C(c2cccc(F)c2)N(Cc2ccccc2)C(=O)C1)OCC1c2ccccc2-c2ccccc21 (stereo not given in full) |  | 20.6 µM (active)
26 | O=C(NC1CCCC1)C1CCN(C(=O)Nc2cccc(Cl)c2)CC1 | 0.869 | 
27 | C[C@H](CO)N1C[C@H](C)[C@@H](CN(C)C(=O)C2CCCCC2)OCc2cnnn2CCCC1=O | -21.8 | 
28 | CCOC(=O)c1c(-c2ccc(-c3ccccc3)cc2)csc1NC(=O)CCC(=O)O | 15.5 | 

Row | Structure (SMILES) | activity change, negative = growth inhibition [%] | Potency
29 | CCOC(=O)CN(Cc1ccc(OC)c(OC)c1)S(=O)(=O)c1ccc(OC)cc1 | -19.3 | 
30 | CC(C)C[C@H](NC(=O)C1CC(=O)N(c2ccc3c(c2)OCCO3)C1)C(=O)NC1CCCC1 (stereo not given in full) | 7.04 | 
31 | Cc1nc2cc3c(cc2s1)OCO3 |  | inactive
32 | CCN(CC)C(=O)CSc1nnc(CNc2ccc(F)cc2)n1Cc1ccco1 | 0.469 | 
33 | COc1cccc(CNC(=O)c2nnn(CC(=O)Nc3cc(Cl)ccc3C)c2N)c1 |  | inactive
34 | CCC(C)N1CC(=O)N2Cc3[nH]c4ccccc4c3C[C@H]2C1=O (stereo not given in full) | -16.6 | 
35 | CC(C)CNC(=O)COC(=O)/C=C/c1ccco1 | -4.26 | 
36 | CC1=CC(C)(C)Nc2ccc(OC(=O)CN3C(=O)C4CCCCC4C3=O)cc21 (stereo not given) |  | 2.31 µM (active)
37 | O=C(Nc1ccccn1)C1CCN(S(=O)(=O)c2ccccc2)CC1 | -16.5 | 
38 | CN(C(=O)CSc1nnnn1-c1ccccc1)C1CCCCC1 | 0.578 | 
39 | CS(=O)(=O)N(CC(=O)N1CCc2ccccc2C1)c1ccc(Br)cc1 | -22.6 | 
40 | CCc1nnc(NS(=O)(=O)c2ccc(NC(=S)NC(=O)/C=C/c3cccs3)cc2)s1 | 4.4 | 
41 | CCOC(=O)c1c(S(=O)(=O)N2CCCC(C(=O)NCc3ccc(F)cc3)C2)c(C)n(CC)c1C (stereo not given) | -20.8 | 
42 | N#Cc1ccc(OCC(=O)Nc2nc(-c3ccccn3)cs2)cc1 |  | 1.64 µM (active)
43 | COc1ccc(C(C(=O)NC2CCCCC2)N(C(=O)Cc2c[nH]c3ccccc23)c2ccccc2)cc1OC (stereo not given) |  | 18.4 µM (active)
44 | COc1cccc(NC(=O)N2CCN(C(=O)c3nsc4ccccc34)CC2)c1 | -13.3 | 
45 | CCOC(=O)c1csc(CCNC(=O)c2oc3c(Cl)cc(C)cc3c2C)n1 |  | 20.6 µM (active)
46 | Cc1ccc(S(=O)(=O)C2C(=O)NC3(C)CC2c2ccccc2O3)cc1 (stereo not given) | -3.39 | 
47 | CC(=O)C[C@@H]1OC[C@H](CO)N1S(=O)(=O)c1ccc(C)cc1 | 11 | 
48 | CC(=O)Nc1cc(-c2ccccc2F)cn2c(-c3cccc(C(F)(F)F)c3)cnc12 |  | 0.326 µM (active)
49 | COc1ccc2cc(-c3nc(Cl)c4c5c(sc4n3)CC(C)CC5)c(=O)oc2c1 (stereo not given) | -12.7 | 
50 | CC[C@@H]1CCCCc2ccccc2[C@@H](C(=O)C[C@H](O)CC(C)=O)OC1=O | -13.8 | 
51 | CC1(C(=O)NS(=O)(=O)c2ccc3ccccc3c2)CCN1C(=O)C1(c2ccc(Cl)cc2)CCC1 (stereo not given) | -24.9 | 
52 | COc1ccc(NC(=O)CN2C(=O)CSC2=O)cc1 | 1.73 | 
53 | Cc1ccc(Cl)cc1NC(=O)c1ccccn1 | -1.57 | 
54 | CCN(CC)CCNc1ccc(Cl)cc1[N+](=O)[O-] | -24.4 | 
55 | COc1ccc(NC(=O)CSc2nc(C)cs2)cc1 | -29.3 | 
